Inconclusive results are not listed. The source made the active and inactive calls. Rule for the calls: active = hit-call score of the fitted dose curve at least 0.9, where 1 is the maximum; inconclusive = response in the unintended direction; inactive = score below 0.9.
Legend:
[1] = TOX21_p53_BLA_p2_viability: Viability Assessment in the Tox21 HCT-116 p53 Agonism Beta-lactamase Assay, Phase 2 (AID 2283591);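 note: compound exposure lasted 16 h at 37 °C; actives lower the ATP signal meaning cytotoxicity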
Outline: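 Cytotoxicity readout: CellTiter-Glo ATP luminescence, 30 min at room temperature, after the beta-lactamase read. Cells were HCT116 exposed 16 h at 37C to compounds pin-transferred at 217-fold dilution from DMSO stocks.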

[2] = target: Cellular tumor antigen p53 (Homo sapiens) (UniProt P04637); experiment: TOX21_p53_BLA_p3_ratio: Tox21 HCT-116 p53 Agonism Beta-lactamase Assay, Ratio, Phase 3 (AID 2283596)
Sequence of Cellular tumor antigen p53 (Homo sapiens) (P04637 whole entry, looked up): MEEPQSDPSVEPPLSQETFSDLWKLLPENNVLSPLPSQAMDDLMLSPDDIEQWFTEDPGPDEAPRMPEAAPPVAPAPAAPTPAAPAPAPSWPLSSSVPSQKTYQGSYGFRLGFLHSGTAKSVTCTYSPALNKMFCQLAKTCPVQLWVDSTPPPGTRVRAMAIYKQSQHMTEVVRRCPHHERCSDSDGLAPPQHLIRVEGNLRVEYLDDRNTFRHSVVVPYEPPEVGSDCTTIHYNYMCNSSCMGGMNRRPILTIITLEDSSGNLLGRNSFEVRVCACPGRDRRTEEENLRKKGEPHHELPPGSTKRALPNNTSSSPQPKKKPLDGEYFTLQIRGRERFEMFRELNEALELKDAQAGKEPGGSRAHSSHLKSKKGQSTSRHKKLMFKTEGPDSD
Outline: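 Cells were seeded at 4000/well, rested 5 h at 37C, then dosed with DMSO compound solutions (217-fold dilution) for 16 h. CCF4-AM substrate was loaded for 2 h at room temperature, and the 460/530 nm emission ratio was fitted for gain of signal versus DMSO.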

[3] = target: Cellular tumor antigen p53 (Homo sapiens) (UniProt P04637); experiment: TOX21_p53_BLA_p5_ratio: Tox21 HCT-116 p53 Agonism Beta-lactamase Assay, Ratio, Phase 5 (AID 2283599)
Outline: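 Beta-lactamase reporter ratio (blue 460 nm over green 530 nm, 405 nm excitation) after 2 h CCF4-AM loading, in HCT-116 cells exposed 16 h at 37 C to compounds pinned at 217-fold dilution. Increases relative to DMSO baseline scored.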

[4] = TOX21_p53_BLA_p4_viability: Viability Assessment in the Tox21 HCT-116 p53 Agonism Beta-lactamase Assay, Phase 4 (AID 2283597);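 note: hits lower the luminescence signal meaning cytotoxicity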
Outline: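 In this multiplexed secondary endpoint, HCT116 cells (4000 per well, compound at 5 h, 16 h treatment) received CellTiter-Glo after the beta-lactamase read. Luminescence after 30 min RT reflects ATP, and falling signal marks cytotoxicity.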

[5] = target: Cellular tumor antigen p53 (Homo sapiens) (UniProt P04637); experiment: TOX21_p53_BLA_p4_ratio: Tox21 HCT-116 p53 Agonism Beta-lactamase Assay, Ratio, Phase 4 (AID 2283601)
Outline: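 Signal is the blue/green (460nm/530nm) ratio of cleaved versus uncleaved CCF4-AM substrate, read after 2 h substrate loading. Cells were HCT116 carrying the p53-responsive beta-lactamase reporter, dosed 16 h at 37C, 5% CO2; CellTiter-Glo measured in parallel.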

[6] = TOX21_p53_BLA_p5_viability: Viability Assessment in the Tox21 HCT-116 p53 Agonism Beta-lactamase Assay, Phase 5 (AID 2283600)
Outline: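 Here cell health was gauged by ATP levels in wells holding 4000 cells, each treated 16 h with DMSO-delivered compounds at 217-fold dilution; reduced luminescence marked toxicity.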

Measured: AC50

CN(C)CCCN1c2ccccc2C(C)(C)c2ccccc21
inactive: [1] | [2] | [3]

CC(O)CO (stereo not given) (tested in a mixture with another compound)
inactive: [1] | [2] | [4] | [5]

C=CC[N+]1([C@H]2C[C@H]3[C@@H]4CC[C@H]5C[C@H](OC(C)=O)[C@@H](N6CCCCC6)C[C@]5(C)[C@H]4CC[C@]3(C)[C@H]2OC(=O)CC)CCCCC1
not listed: [3]
inactive: all other assays above

CN1C(=O)C[C@@H](C(=O)N[C@@H](Cc2cnc[nH]2)C(=O)N2CCC[C@H]2C(N)=O)NC1=O
not listed: [4]
inactive: all other assays above

ClC1=C(Cl)C1(Cl)Cl
not listed: [3]
inactive: all other assays above

CCO[Si](OCC)(OCC)OCC
not listed: [6]
inactive: all other assays above

CCCCS
inactive: [1] | [2] | [3] | [6]

O=C1OC(CN2CCOCC2)CN1N=Cc1ccc([N+](=O)[O-])o1 (stereo not given)
not listed: [4]
inactive: all other assays above

CCC1=C(C)CN(C(=O)NCCc2ccc(S(=O)(=O)NC(=O)NC3CCC(C)CC3)cc2)C1=O (stereo not given)
inactive: [1] | [4] | [3]

CC(C)CC=O
inactive: [1] | [4] | [3]

CCC(Cc1c(I)cc(I)c(O)c1I)C(=O)O (stereo not given)
inactive: [1] | [4] | [3]

COc1cc2nc(N3CCN(C(=O)C4CCCO4)CC3)nc(N)c2cc1OC (stereo not given)
not listed: [2]
inactive: all other assays above

Cc1c(N)cccc1[N+](=O)[O-]
inactive: [1] | [4] | [3] | [6]

CC(=O)Nc1c(I)cc(I)c(C(=O)O)c1I
inactive: [1] | [2] | [3] | [5]

CC(=O)[C@@]1(O)CC[C@H]2[C@@H]3C[C@H](C)C4=CC(=O)CC[C@]4(C)[C@H]3CC[C@@]21C
inactive: [1] | [4] | [3]

CC(COc1ccc(C(C)(C)C)cc1)OS(=O)OCCCl (stereo not given)
not listed: [2]
inactive: all other assays above

COCCOCCOCCOCCO
inactive: [1] | [2] | [3] | [5]

O=C1OC(=O)C2CCCCC12 (stereo not given)
inactive: [1] | [4] | [3]

O=C(CN1CCN(Cc2ccc3c(c2)OCO3)CC1)N1c2ccccc2Sc2ccccc21
not listed: [2]
inactive: all other assays above

O=C1c2c(O)cccc2C([C@@H]2O[C@H](CO)[C@@H](O)[C@H](O)[C@H]2O)c2cc(CO)cc(O)c21 (stereo not given in full)
not listed: [2]
inactive: all other assays above

COc1c(O)cc2c(c1O)[C@@H]1O[C@H](CO)[C@@H](O)[C@H](O)[C@H]1OC2=O
inactive: [1] | [2] | [3] | [5]

CC(=C(CCO)SSCC1CCCO1)N(C=O)Cc1cnc(C)nc1N (stereo not given)
inactive: [1] | [4] | [3]

CC(=O)C1CCCCC1=O (stereo not given)
inactive: [1] | [2] | [6]

CC(=O)N=c1sc(S(N)(=O)=O)nn1C
not listed: [2]
inactive: all other assays above

CCN1CCC[C@H]1CNC(=O)c1c(O)c(Cl)cc(Cl)c1OC
inactive: [1] | [4] | [3] | [6]

COc1ccccc1OCCNCC(O)COc1cccc2[nH]c3ccccc3c12 (stereo not given)
active: [4] 36.8 µM | [5] 41.9 µM
inactive: [1] | [3] | [6]

Cc1cscn1
inactive: [1] | [4]

CCn1cc(C(=O)O)c(=O)c2cnc(N3CCNCC3)nc21
inactive: [1] | [2] | [5]

Cc1cccc(Nc2ccncc2S(=O)(=O)NC(=O)NC(C)C)c1
not listed: [2]
inactive: all other assays above

CC(C)=CC(=O)C=C(C)C
inactive: [1] | [4] | [3] | [6]

CN1CCCC(n2nc(Cc3ccc(Cl)cc3)c3ccccc3c2=O)CC1 (stereo not given)
inactive: [1] | [4]

O=c1[nH]cnc2ccccc12
not listed: [2]
inactive: all other assays above

CC(C)CCCO
inactive: [1] | [2] | [5]

Clc1ccccc1-c1nc(-c2ccncc2)no1
inactive: [1] | [4] | [3] | [6]

From PubChem BioAssay (EPA / NIEHS)
